Not all results are given here.
aSyn UTR act – Activators working through SNCA 5'UTR binding (MLPCN); alpha-synuclein 5'UTR reporter, activators screen; activity score, % (tested at 7.5 µM), hits read low; 300,000 compounds, 7.1% hits; in the data active means activity score below about -60%
* = called active by the depositor.

SMILES	aSyn UTR act
Cc1sc2ncnc(NCC(O)c3ccccc3)c2c1C (centres undefined)	-103.9*
O=C(Nc1ccc(Cl)cc1)Nc1ccc2c(c1)OCO2	-133.9*
Cn1c(COc2ccccc2)nc2ccccc21	-99.0*
COc1ccc(C2=NC(c3ccccc3)CO2)cc1 (centres undefined)	-118.0*
Oc1ccc(-c2nccc(-c3ccccn3)n2)cc1	-188.3*
CC(=O)Oc1ccc(C)cc1-n1nc2ccccc2n1	-211.9*
Cc1cccc(-n2c(SCC(=O)Nc3ncc(Cl)cc3Cl)nc3ccccc32)c1	58.4
COc1cc(CC(=O)OCC(=O)c2ccc3c(c2)OCCO3)cc(OC)c1OC	100.5
COc1cc(SC)ccc1C(=O)Nc1ccc2c(c1)CCC2	-118.8*
Cc1[nH]c2ccccc2c1C(=O)COc1ccccc1	-113.1*
COc1cccc(Nc2ncnc3ccccc23)c1	-122.6*
c1ccc(CSc2cc3ccccc3[nH]2)cc1	-132.3*
Cc1cnc(NC(=O)Nc2ccc(Cl)cc2)s1	-186.8*
O=C(/C=C/c1ccc(O)cc1)c1ccc(O)cc1O	-244.3*
O=C(Nc1cccc(N2CCCC2)c1)c1cccs1	-66.0*
COc1ccc(-c2coc3cc(O)cc(O)c3c2=O)cc1	-114.6*
CCc1cccc(NC(=O)c2cnn(-c3ccccc3)c2C)c1	-143.5*
CCc1ccc2oc(-c3cc(N)ccc3Cl)nc2c1	-62.5*
CCS(=O)(=O)c1ncc(Cl)c(C(=O)Nc2ccc(S(=O)(=O)N3CCCC(C)C3)cc2)n1 (centres undefined)	72.2
COc1ccc(NC(=O)c2cccs2)cc1O	-134.9*
CCOc1ccc2nc(SCc3ccc(OC)cc3)sc2c1	-83.1*
O=c1c(-c2ccc3c(c2)OCCO3)coc2cc(OC3OC(CO)C(O)C(O)C3O)ccc12 (centres undefined)	-86.3*
Cc1ccccc1S(=O)(=O)Cc1ccc(C(=O)N2CCN(c3cccc(C)c3C)CC2)o1	100.8
Cc1ccc(OCC(=O)O/N=C(\N)c2ccncc2)cc1C	-129.2*
CCN(CC)CCOC(=O)C(Cc1ccco1)Cc1cccc2ccccc12 (centres undefined)	104.1
SMILES	aSyn UTR act
Cc1ccc(C(=O)CSc2nnc(N)s2)c(C)c1	-92.0*
O=C(NC1CC1)c1cc2cc3ccccc3nc2s1	-152.4*
O=C(Nc1nccs1)C(Br)C(Br)c1ccccc1 (centres undefined)	-75.1*
Cc1ccc(NC(=O)CNCc2cccs2)cc1Br	-84.7*
O=C(COc1ccccc1)Nc1ccc(N2CCCCC2)cc1	-74.4*
Cc1cccn2c(=O)c(C=Nc3ccccc3)c(NCc3ccco3)nc12	-117.9*
COc1ccc(C(C#N)=C2C=CC(=NO)C=C2)cc1	-148.3*
CCOc1cccc(Nc2ccc([N+](=O)[O-])cn2)c1	-101.6*
CC(C)n1c(/C=C/c2ccccc2)nc2ccccc21	-117.8*
Cc1ccc(/C=N/N2C(=O)c3ccccc3NC2c2ccc(C)cc2)cc1 (centres undefined)	-83.7*
CC1C2CC(C/C2=N/NC(=O)c2cccs2)C1(C)C (centres undefined)	-73.6*
COc1ccc(OS(=O)(=O)Cc2ccccc2)cc1	-103.5*
CCn1c(-c2cc(-c3ccc(OC(C)C)cc3)nc3ccccc23)n[nH]c1=S	-104.0*
Cc1ccc(NC(=O)CCc2c(C)nn(-c3ccc(N4CCOCC4)nn3)c2C)cc1F	-85.7*
O=C(CSc1ncn[nH]1)Nc1nnc(-c2ccccc2)s1	-73.5*
COc1cc(Cl)c(C)cc1NC(=O)c1ccc2c(c1)OCO2	-84.2*
CCN1CCN(Cc2ccc(NC(=O)c3cc(NC(=O)c4cc(-c5ccc(OC)cc5)n[nH]4)cc(OC)c3)cc2C(F)(F)F)CC1	106.2
Oc1ccc(N=Nc2ccccc2C(F)(F)F)c2cccnc12	71.6
O=C(NC1=NCCS1)c1ccc(OCC2CCCO2)cc1 (centres undefined)	-77.0*
CC1CCC(NC(=O)c2ccc(NC(=O)c3ccc(=O)[nH]c3)cc2)CC1 (centres undefined)	-67.5*
CN(C)c1ccc(C(=O)OCC(=O)N2CCCCCC2)cc1	-64.8*
O=C(N=Nc1c(O)n(C2OC(=O)c3ccccc32)c2ccccc12)c1ccco1 (centres undefined)	-109.5*
CN1CCN(C(=O)c2cc(COc3ccccc3)on2)[C@@H](c2ccccc2)C1	-165.7*
CCSc1nnc(-c2ccccc2N)c(=O)[nH]1	-67.5*
CC1CCc2nc(NC(=O)Nc3ccc4c(c3)OCO4)sc2C1 (centres undefined)	-123.0*
SMILES	aSyn UTR act
Cc1cccc(-c2nnc(SCC(=O)N3CCCC3)o2)c1	-82.8*
CCCCCC(=O)Nc1ccc2oc(-c3cccnc3)nc2c1	-74.6*
O=C1/C(=C\c2ccccc2)CCc2c1[nH]c1ccccc21	-121.5*
CC1CCc2sc(C(=O)Nc3ccc(C(N)=O)cc3)cc2C1 (centres undefined)	-119.4*
O=C(Nc1cnc2ccccn2c1=O)c1ccc(F)cc1	-92.0*
Cc1ccc2c(c1)C(=O)CC(c1ccc3c(c1)OCCO3)O2 (centres undefined)	-96.3*
O=C(CSc1nc2ccccc2[nH]1)Nc1nc(-c2ccc(Br)cc2)cs1	-76.4*
CC(=O)Nc1cc(-c2nc3ccccc3o2)ccc1Cl	-77.1*
C/C(=N\NC(=O)c1ccccc1F)c1cccc(NC(=O)c2ccc(C)cc2)c1	-74.1*
CCCCCC(C)NC(=S)NC(=O)c1cc(S(=O)(=O)N2CCOCC2)ccc1C (centres undefined)	66.2
CCOC(=O)N1CCN(C(=O)c2cc(COc3ccc(OC)cc3Cl)on2)CC1	-61.7*
Clc1ccc2nnnc(-c3ccccc3)c2c1	-374.6*
